# Screens: PubChem, National Center for Advancing Translational Sciences (NCATS)
# Only a selection was taken, and hits are over-represented in it overall.
# Pf Dd2 growth – qHTS Primary assay for Inhibitors of Plasmodium falciparum Dd2 growth in vitro. P. falciparum Dd2 growth, SYBR Green, 72 h. Potency, µM (highest dose often 28.9 µM), for inactives: at the top dose activity, negative = inhibition, most hits filed as inhibitors. 120,000 tested, 4.3% active. AID 1347417, 2020; active = well fitted inhibition curve with a large enough effect;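 also: plate controls were DMSO vehicle for no effect and reference drug for full effect; nearly all actives have a fitted effect of over 65% in size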
#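 Infected erythrocytes (Dd2, 0.3% parasitemia, 2.5% hematocrit final) are added to compound in RPMI-1640/Albumax II medium, grown 72 h at 37C in low oxygen, then lysed with saponin/Triton-X containing SYBR Green and read by fluorescence.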
# * = called active by the depositor; i = inactive; [ ] = another dose, or the depositor's remark. Potency is read from the fitted curve at half-maximal effect.
SMILES,Pf Dd2 growth
NCc1cccc(-c2cncnc2)c1,6%[44.1 µM]
CCc1ccc(-n2c(=O)c3c4c(sc3n(Cc3ccc(F)cc3)c2=O)CCCC4)cc1,-13%
O=C(N[C@@H]1CN(Cc2ccc(F)cc2Cl)C[C@H]1CO)C1CCC1,8.9µM*
Cc1cc2cc(-c3c(C)noc3C)nc(N3CCN(C)C(=O)C3)c2o1,i
Cc1ccc(CCNC(=O)c2ccc3c(c2)N(Cc2cccc(F)c2)C(=O)c2ccccc2S3)cc1,2%
CC(=O)N1CCN(C2CCOC3(CCN(S(=O)(=O)c4ccccc4)CC3)C2)CC1 (stereo not given),i
CC(C)Cc1cc(C(=O)N2CCCC(C)(c3ccccc3)C2)no1 (stereo not given),-25%
COc1cc(OC)c(NC(=O)Cn2ccn3nc4c(c3c2=O)CCCC4)cc1Cl,i
COC(=O)c1ccccc1NC(=O)c1cc(CN2CCCC2)on1,i[5.79 µM]
O=C(CCC1CCCN(Cc2cccn2-c2nccs2)C1)Nc1ccccc1F (stereo not given),7.1µM*
CCc1ccc(C(=O)c2cn(CC(=O)Nc3cccc(OC)c3)c3ccc(OC)cc3c2=O)cc1,13µM*
CN(Cc1cccc2[nH]ccc12)C1CCc2nn(CC3CC3)c(=O)n2CC1 (stereo not given),-23%
CCCOc1ccc(C(=O)NCC(c2ccc(OC)cc2)N2CCCCC2)cc1 (stereo not given),-25%
NC1CCCN(Cc2ccccc2F)C1 (stereo not given),-20%
COc1ccc(C(=O)N2CCCC(C(=O)NCc3ccccc3)CCNC(=O)CC2)cc1F (stereo not given),i
Cc1ccc(C)c(C(=O)N2C[C@@H](CO)[C@H](c3ccncc3)C2)c1,i
O=C(O)CC1C(=O)NCCN1C1CCCC1 (stereo not given),-3%
CCN1CCN(c2ncc3c(n2)CCN(Cc2ccc(C)s2)C3)CC1,-9%
CC1CCCN(C(=O)Cn2ccn3nc(-c4ccccc4)c(CO)c3c2=O)C1 (stereo not given),i
Cc1ccn2c(Nc3ccc(F)cc3)c(-c3ccccn3)nc2c1,4.5µM*
COc1nnc(-c2ccc(N3CCCCC3)c(NC(=O)c3ccc(C)cc3)c2)c2ccccc12,-8%
CCn1ncc(N2CCCC(CC(=O)N3CCCCCC3)C2)cc1=O (stereo not given),-24%
CC(c1cccs1)N(C)C(=O)c1cccc(Cl)c1 (stereo not given),i
COc1ccc(NC(=O)C2=NO[C@@H]3CN(Cc4ccc(F)cc4)C[C@H]23)cc1,i
CC(C)(C)c1ccc(C(=O)Nc2ccc(C(O)[C@H]3COCC(=O)N3)cc2)cc1 (stereo not given in full),10µM*
SMILES,Pf Dd2 growth
C=CCN(CC=C)C(=O)c1ccc(CN2C(=O)NC3(CCS(=O)(=O)CC3)C2=O)cc1,-18%
Cc1cc(C)n(CCC(=O)NC2CCCN(c3cc(-c4ccc(Cl)cc4)[nH]n3)C2)n1 (stereo not given),i
CN(C)Cc1cc(C[C@@H]2C[C@H](NC(=O)CC(C)(C)C)C2(C)C)no1,14µM*
CCCc1nnc([C@H]2CCN(C3CCN(C(C)=O)CC3)C2)o1,-5%[44.1 µM]
COc1cccc(NC(=O)CCC2CCN(C(=O)C(C)n3cncn3)CC2)c1 (stereo not given),-11%
Cc1ccc(C)c(CSc2ccc3nnc(CCNS(=O)(=O)c4ccccc4)n3n2)c1,-4%
FC(F)(F)CN1C2CCC1CN(c1ccc(C(F)(F)F)cn1)C2,27%
CCCc1nc(NCc2ccc(-c3noc(C)n3)cc2)c2cnn(C)c2n1,-26%
O=c1oc2c3c(ccc2c2ccccc12)OCN(Cc1ccc(Cl)cc1)C3,10µM*
Cc1nn(-c2ccc(C(C)(C)C)cc2)c(C)c1[C@@H]1C=C[C@@H](NC(=O)NC(C)C)C1,10µM*
O=C(c1nc(-c2ccc(F)cc2)c2ccccn12)N1CCOCC1,13%[44.1 µM]
CC(=O)Nc1ccc(C(=O)N[C@@H]2CCOC[C@H]2OCc2ccccn2)cc1,-8%
COc1ccccc1NC(=O)CN1CCN(CC(=O)Nc2ccc(F)c(F)c2)CC1,-22%
COc1ccc(CCN2C(=O)N(c3ccc(F)cc3)C(=O)C2CC(=O)Nc2ccccc2)cc1OC (stereo not given),i
O=C(CCc1cc2n(n1)CCCNC2)N1CCCC1c1nc2ccccc2[nH]1 (stereo not given),-18%
CCC(=O)Nc1ccccc1-c1nc2ccccc2n(CC(=O)Nc2ccccc2OC)c1=O,3%
COC(=O)c1ccc2c(c1)nc1n2[C@@H](CNCc2ccccc2)COC1,-24%[44.1 µM]
Cc1ncsc1CN1C(=O)CO[C@H](c2ccc(NS(C)(=O)=O)cc2)[C@H]1CO,31%[44.1 µM]
COCc1nc(-c2ccc(OC3CN(C(=O)c4ccc(OC)nc4)C3)cc2)no1,-26%
O=C(C1CCN(C(=O)N2CC3CC(C2)[C@H]2CCCC(=O)N2C3)CC1)N1CC=C(c2ccccc2)CC1 (stereo not given in full),i
CN(Cc1cccc(F)c1)Cc1cccn1C,-24%[44.1 µM]
CN1C(=O)C2(CCN(Cc3cccc4ccccc34)C2)c2ccccc21 (stereo not given),13µM*
O=C(CC[C@H]1NC(=O)c2ccccc2NC1=O)Nc1nc(-c2cccnc2)cs1,-22%
CCCn1nc(C)cc1CN(C)C(=O)[C@@H]1CN(C(C)=O)C[C@H]1c1nc(C)no1,-14%
O=C1c2c(nc(COc3ccccc3)n2Cc2ccccc2)NCCN1CCOc1ccccc1,i
SMILES,Pf Dd2 growth
O=C(Nc1ccc2c(N3CCOCC3)ncnc2c1)c1cccc(Br)c1,0.89µM*
Cc1nc2c(c(-c3ccc(O)cc3)n1)CN(Cc1ccccn1)CC2,6%[44.1 µM]
COc1ccc(CN2CC[C@H]3COC(=O)N3c3ccccc3C2)cc1,i
O=C1Nc2ccccc2OCC12CCN([S+](=O)([O-])c1ccccc1)CC2,9%
Cn1c(Cn2cccn2)nnc1C1CC(NC(=O)c2sccc2N)C1 (stereo not given),0%
Cc1ccc(CCNC(=O)c2ccc3c(c2)N(Cc2ccccc2)C(=O)c2ccccc2S3=O)cc1 (stereo not given),i
CCN1CCC(N[C@@H]2CC[C@@H]2NC(=O)CCCc2ccccc2)CC1,-25%
Cc1ccc(C2Cn3nnc(-c4nc(-c5ccc6c(c5)OCO6)no4)c3CO2)c(C)c1 (stereo not given),-12%
NC1CCc2nn(CC(=O)N3CCc4ccccc43)c(=O)n2CC1 (stereo not given),20%
CCOCCNc1ncnc2c1CN(C1CCC1)C(=O)CN2C,i
O=C(Cn1cccc1-c1nc(-c2ccc3c(c2)OCO3)no1)Nc1ccc(Cl)cc1,2µM*
O=C1CO[C@H]2CN(C3CCC3)C[C@H]2N1c1ccccc1,-12%[44.1 µM]
COc1ccc(N2CC(c3noc(-c4cccc(OC)c4)n3)CC2=O)cc1 (stereo not given),15%
CC(C)C(=O)N1CCC(N2CC(OCC3CC3)C23CCCCC3)CC1 (stereo not given),3.2µM*
O=C1CCN(C(=O)c2ccco2)CCCC(C(=O)NCc2ccccc2)CCN1 (stereo not given),-13%
COCCn1cnc2ccc(OCC3CC3)nc2c1=O,i
CC1(C(=O)NCc2ccncc2)CCCc2cnc(NCc3ccccc3)nc21 (stereo not given),i
CCCCCC(=O)N[C@H]1C[C@@H](Cc2cc(COc3ccccc3)on2)C1(C)C,11µM*
Cc1cccc(C(=O)N2CCCC(c3noc(-c4cc5c(=O)[nH]c(C)cn5n4)n3)C2)c1 (stereo not given),5.6µM*
Cc1ccc(CNC(=O)c2nnn(CC(=O)Nc3cc(C)ccc3C)c2N)cc1,i
Cc1cc(C)n(-c2nnc(Nc3ccc(C)c(C)c3)c3ccccc23)n1,-22%
COc1cccc(CNC[C@H]2O[C@H](Cc3cc(CN4CCOCC4)on3)CC[C@@H]2O)c1,i
